We go through 31 compounds from PubChem BioAssay (NCI).

What all share (assay): NCI-60 one-dose screen, 48 h (100 = growth as untreated, 0 = no growth, -100 = all killed)
Common to all, as to conditions: 10 µM unless noted

For experiment [1], the system named is BT-549 breast.
For experiment [2], the system named is SW-620 colon.
The subject of experiment [3] is MCF7 breast.
The subject of experiment [4] is HCT-116 colon.
Experiment [5] relates to HCC-2998 colon.
The subject of experiment [6] is KM12 colon.

The structures appear in SMILES notation. This is part of a sample that, as a whole, favours compounds with a hit. Of some 83,000 tested, about 20% had one in any assay.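 Treatment: one concentration, 48 hours, 96-well format. Scoring: percent growth, with anything below 10 considered active.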 A number with no mark means an inactive call. The source made the active and inactive calls.

For the compound `COc1cc(/C=C/C(=O)c2ccc(C)cc2)ccc1Oc1nc(NCCO)nc(N2CCOCC2)n1`, the growth in experiment [1] was -58.8% (active); in experiment [2] it was 3.05% (active); in experiment [3] it was 9.07% (active); in experiment [4] it was -77.2% (active); in experiment [5], 93.8%; in experiment [6], 20.2%.

Turning to `CC(=NNc1ncnc2ccccc12)c1ccc(S(C)(=O)=O)cc1`, the growth was 105% in experiment [1]; 104% in experiment [2]; 87.5% in experiment [3]; 100% in experiment [4]; 111% in experiment [5]; 102% in experiment [6].

Take `O=C1Nc2cc(Cl)ccc2/C1=C\c1ccc(OCc2ccc([N+](=O)[O-])cc2)cc1`: the growth in experiment [1] was 77.5%; in experiment [2], 76.8%; in experiment [3] it was 61.3%; in experiment [4], 68.2%; in experiment [5], 82.8%; in experiment [6], 64.6%.

On to `C#Cc1nc(C2=C(C)C(OC(=O)CCC(=O)O)CC2)cs1` (stereo not drawn), for which the growth in experiment [1] is 102%; in experiment [2] it was 113%; in experiment [3], 87.6%; in experiment [4], 114%; in experiment [5], 109%; in experiment [6], 79.2%.

Take `O=[N+]([O-])c1ccc(O)c2ncccc12`: the growth is 61.4% in experiment [1]; 25.7% in experiment [2]; 9.13% (active) in experiment [3]; 21.4% in experiment [4]; 44.5% in experiment [5]; 22.2% in experiment [6].

Consider `OC1CCN(CCCOc2c3ccc(Cl)cc3nc3c2oc2ccc(Cl)cc23)CC1`, for which the growth in experiment [1] is 46.6%; in experiment [2], -82.6% (active); in experiment [3], -79.7% (active); in experiment [4], 12.3%; in experiment [5] it was 36.8%; in experiment [6], -74.3% (active).

Consider `CN(C)CCCOc1c2ccc(Cl)cc2nc2c1oc1ccccc12`, for which the growth in experiment [1] was 8.05% (active); in experiment [2], 9.59% (active); in experiment [3], -18.6% (active); in experiment [4], 1.47% (active); in experiment [5], -58.1% (active); in experiment [6], 0.963% (active).

In the case of `c1ccc2c(NCCCn3ccnc3)c3oc4ccccc4c3nc2c1`, the growth was 21.6% in experiment [1]; -16.9% (active) in experiment [2]; -11.4% (active) in experiment [3]; 6.12% (active) in experiment [4]; 0.465% (active) in experiment [5]; 7.47% (active) in experiment [6].

For the compound `Nc1nc(N)c2c(n1)NC(c1ccc(C(F)(F)F)cc1)CC(c1ccc(Nc3nc(NCCO)nc(Nc4ccc(Cl)cc4)n3)cc1)=N2` (stereo not drawn), the growth was -28.7% (active) in experiment [1]; -66.6% (active) in experiment [2]; -52.5% (active) in experiment [3]; -85.3% (active) in experiment [4]; -86.6% (active) in experiment [5].

Turning to `N#Cc1c(-c2ccc(F)cc2)nc2c(C#N)c(Nc3ccccc3)nn2c1N`, the growth in experiment [1] was 109%; in experiment [2] it was 106%; in experiment [4], 105%; in experiment [5] it was 109%; in experiment [6], 97.9%.

On to `Cc1ccc(C(=O)Nc2cccc(C(F)(F)F)c2)cc1Nc1nc(-c2cnccn2)nc2c1cnn2C`, for which the growth in experiment [1] is 143%; in experiment [2] it was 58.4%; in experiment [3], 73.2%; in experiment [4], 35.6%; in experiment [5], 47.9%; in experiment [6], 56.6%.

`CCCC(=O)NC(c1ccc(N(CC)CC)cc1)c1cc(C)c2cccnc2c1O` (stereo not drawn): the growth in experiment [1] is 29.9%; in experiment [2] it was 31.4%; in experiment [4], 16.8%; in experiment [5], 33.9%; in experiment [6] it was 29.6%.

With `O=C(CSc1nc2sc3c(c2c(=O)n1-c1ccc(Cl)cc1)CCCC3)NNC(=O)Nc1ccc(Cl)c(C(F)(F)F)c1`, the growth was 69% in experiment [1]; 4.66% (active) in experiment [2]; 18.6% in experiment [3]; 13.6% in experiment [4]; 42.4% in experiment [5]; 25.9% in experiment [6].

For the compound `CCCC(=O)NC(c1cccc(N(C)C)c1)c1cc(C)c2cccnc2c1O` (stereo not drawn), the growth in experiment [1] was 78.4%; in experiment [2] it was 50%; in experiment [3], 35.3%; in experiment [4] it was 22.7%; in experiment [5] it was 57.9%; in experiment [6], 54.9%.

In the case of `CCOC(=O)c1c(Nc2ccccc2)nn2c(-c3ccco3)c(C#N)cnc12`, the growth in experiment [1] is 83.1%; in experiment [2], 94.7%; in experiment [4], 92.5%; in experiment [5] it was 112%; in experiment [6], 98.6%.

Turning to `CN1CCc2c(sc3ncnc(N/N=C/c4ccc(Cl)c(Cl)c4)c23)C1`, the growth was 42.2% in experiment [1]; -68.4% (active) in experiment [2]; -64.5% (active) in experiment [4]; -47.9% (active) in experiment [5]; 22.8% in experiment [6].

Regarding `CS(=O)(=O)c1ccc(-c2nc3ccccn3c2C=Nc2ccc(Cl)cc2)cc1`, the growth in experiment [1] is 74.3%; in experiment [2], 63%; in experiment [3], 87.7%; in experiment [4], 52.1%; in experiment [5] it was 95.8%.

Consider `Cc1nc(-c2cc3ccccc3oc2=O)ccc1C(=O)/C=C/c1ccccn1`, for which the growth in experiment [1] is 82.5%; in experiment [2] it was 1.33% (active); in experiment [3], 8.39% (active); in experiment [4], -21% (active); in experiment [5] it was 66.6%; in experiment [6], 6.06% (active).

`C=CCn1c(SCC(=O)c2ccc(Br)cc2)nnc1-c1c[nH]c2ccccc12`: the growth is 106% in experiment [1]; 110% in experiment [2]; 97.9% in experiment [3]; 93.5% in experiment [4]; 104% in experiment [5]; 102% in experiment [6].

On to `CC(O)C(NC(=O)C1CCCN1C(=O)CNC(=O)C1CC(=O)NCC(=O)NC(Cc2c[nH]c3ccccc23)C(=O)NC(Cc2ccc(O)cc2)C(=O)NCC(=O)NC(CO)C(=O)NC(CCC(N)=O)C(=O)NC(Cc2c[nH]c3ccccc23)C(=O)N1)C(=O)NCC(=O)NC(CCC(N)=O)C(=O)NC(CCCNC(=N)N)C(=O)NC(CC(=O)O)C(=O)O` (stereo not drawn), for which the growth in experiment [1] is 115%; in experiment [2], 102%; in experiment [3], 96.4%; in experiment [4] it was 97.4%; in experiment [5], 120%; in experiment [6], 105%.

In the case of `COc1cccc(-c2nn(-c3ccccc3)cc2-c2ccnc(N3CCN(C(=O)c4ccccc4)CC3)c2)c1`, the growth in experiment [1] was 91.4%; in experiment [2] it was 72.1%; in experiment [3] it was 85.5%; in experiment [4], 73.3%; in experiment [5] it was 113%.

Regarding `O=C1Nc2ccccc2Oc2ccc(S(=O)(=O)CC3CO3)cc21` (stereo not drawn), the growth is 25% in experiment [1]; 17.9% in experiment [2]; 18.1% in experiment [3]; 46.3% in experiment [4]; 71.9% in experiment [5].

In the case of `CCOC(=O)c1c(Nc2ccccc2)nn2c(N)c(C#N)c(-c3ccc(Cl)cc3)nc12`, the growth was 96.7% in experiment [1]; 65.8% in experiment [2]; 65.2% in experiment [3]; 59.9% in experiment [4]; 83.5% in experiment [5]; 64.1% in experiment [6].

Turning to `O=C(N/N=C/c1cccs1)c1[nH]c2ccc(Br)cc2c1-c1ccccc1`, the growth in experiment [1] was -14.2% (active); in experiment [2], 22.8%; in experiment [3], 8.78% (active); in experiment [4] it was -33.7% (active); in experiment [5] it was 24.1%; in experiment [6] it was 6.37% (active).

For `COC(=O)C(Cc1ccccc1)NS(=O)(=O)/N=C1\NC(=O)NC1=C(Cl)Cl` (stereo not drawn), the growth in experiment [1] was 95.6%; in experiment [2], 98.9%; in experiment [3] it was 29.1%; in experiment [4], 77.3%; in experiment [5] it was 113%; in experiment [6], 9.49% (active).

As to `O=C(Oc1ccc2ccc(=O)oc2c1)c1ccc(Cl)cc1`, the growth is 101% in experiment [1]; 102% in experiment [2]; 94% in experiment [3]; 98.5% in experiment [4]; 102% in experiment [5]; 108% in experiment [6].

As for `C/C(=C(/c1ccc(Cl)cc1)c1ccc(OCCN)cc1)c1ccc(C)cc1`, the growth in experiment [1] was 117%; in experiment [2], 93.5%; in experiment [3] it was 102%; in experiment [4], 101%; in experiment [5], 111%; in experiment [6] it was 103%.

In the case of `Clc1ccc(-c2cn3cc(Cc4ccc(Cl)c(Cl)c4)sc3n2)cc1`, the growth in experiment [1] was 88.9%; in experiment [2] it was 51.7%; in experiment [3], 49.2%; in experiment [4] it was 54%; in experiment [5], 68.1%; in experiment [6], 32.1%.

With `CN(C)CCCOc1c2ccccc2nc2c1oc1ccc(Cl)cc12`, the growth in experiment [1] is 19.2%; in experiment [2] it was -3.7% (active); in experiment [3] it was -16.6% (active); in experiment [4] it was 10.9%; in experiment [5] it was 11.1%; in experiment [6] it was 1.62% (active).

On to `COC1CCN(Cc2ccc3c(NNC(=O)c4cnccn4)nc4cc(F)ccc4n23)C1` (stereo not drawn), for which the growth in experiment [1] is 51.7%; in experiment [2] it was 24%; in experiment [3], 14%; in experiment [4] it was 4.53% (active); in experiment [5] it was 59.9%; in experiment [6], 22.6%.

On to `O=C1Nc2ccc(Cl)cc2/C1=C/c1ccc(OCC(=O)c2ccc(Br)cc2)cc1`, for which the growth in experiment [1] is 118%; in experiment [2], 89.9%; in experiment [3], 80.1%; in experiment [4], 95.5%; in experiment [5], 99.5%; in experiment [6], 59.1%.
